Among the data in PubChem BioAssay AID2546 (National Center for Advancing Translational Sciences (NCATS), 2010) are Potency and activity, negative = inhibition values, retold here.

Molecules are shown by their SMILES. The campaign covered roughly 310,000 compounds. About 11,000 (3.5%) were called active. Not shown: some 8% with an inconclusive outcome. What follows is part of a selection rich in actives, with near analogues and random picks from the rest. A call without a number means that no potency is given here. A number with no mark means an inactive call. The call rests on the fitted dose curve; in most records, active means well fitted inhibition curve with a large enough effect; inconclusive means small, poorly fitted or top-dose-only effect, or effect the other way; inactive means flat fitted curve, though single readings scatter.
Potency means the concentration at half of the fitted maximal effect.

The test is described as follows: VP16 counterscreen qHTS for inhibitors of ROR gamma transcriptional activity.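 Further: Gal4-VP16 expression switched on by copper sulfate through the metallothionein promoter; nearly all actives have a fitted effect of over 50% in size.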 As to conditions: Drosophila S2 Gal4-VP16 UAS-luciferase, luminescence, 20 h; series mostly up to 53.6 µM.
On to `COc1ccc(/C=C2\SC(=O)N(CCC(=O)NCCCn3ccnc3)C2=O)cc1`, for which the Potency entry was “inactive”. In the case of `CCOC(=O)c1c(NC(=O)c2ccc(Br)o2)sc2c1CCCC2`, the Potency result is “inactive”.

`COc1ccc(-c2nc3c(s2)CCc2onc(-c4ccc(OC)cc4)c2-3)cc1`: the Potency entry was “inactive”. For the compound `C=C1CCN(C(CC(C)C)C(=O)N2CCOCC2)S(=O)(=O)c2ccccc21` (stereo not drawn), the Potency entry was “inactive”. As for `Cc1nc2ccc(S(=O)(=O)N(C)CC(=O)NC(C)c3ccccc3)cc2s1` (stereo not drawn), the Potency entry was “inactive”. In the case of `CC(C)=N/N=C1/NC(=O)C(Cc2ccccc2)S1` (stereo not drawn), the Potency was 2.82 µM (active). Consider `Cc1cnc(CNc2nc(-c3cccnc3)nc3ccccc23)cn1`, for which the Potency result was “inactive”.

For `CN(Cc1nc2ccccc2s1)C(=O)c1ccc(F)cc1`, the Potency entry is “inactive”. For the compound `Cc1ccnc(SCC(N)=O)n1`, the Potency result was “inactive”. The same measure, in the same setting: with `C/C(=N\NC(=S)NC1CCCCC1)c1ccc(C)o1` the figure was 3.55 µM (active); with `Cc1ccccc1OCC(=O)Nc1ccc(S(=O)(=O)N2CCOCC2)cc1`, “inactive”. Consider `CCOc1ccccc1/C=N/NC(=O)CNC(=O)COc1ccccc1`, for which the Potency result was “inactive”.

Turning to `O=C(O)CCC(=O)NCc1ccc2[nH]c3c(c2c1)CCCC3`, the Potency result was “inactive”. On to `Cc1cccc(NC(=S)NCCc2ccc(Cl)cc2)c1C`, for which the Potency is 7.08 µM (active). Same read-out and setting: with `CCCn1c(C2CCCN2c2nc(-c3ccc(C)cc3)cs2)nc2cc(Cl)c(N3CCCCC3)cc21` (stereo not drawn) the entry was “inactive”; with `CCNC(=O)N1CCCC(C(=O)c2ccc(-c3ccccc3)cc2)C1` (stereo not drawn), “inactive”; with `CCc1ccc(NC(=O)CC2C(=O)NCCN2C(=S)Nc2ccccc2)cc1` (stereo not drawn), “inactive”.

Turning to `N#C/C(=C(/O)COC(=O)COc1ccc(Cl)cc1)c1nc2ccccc2[nH]1`, the Potency was 12.6 µM (active).

For `CC(=O)Nc1ccc(S(=O)(=O)N(C)CC(=O)NCCC2=CCCCC2)cc1`, the Potency entry is “inactive”. Turning to `COc1cc2ccccc2cc1C(=O)Nc1ccccc1C`, the Potency entry is “inactive”. For the compound `COc1ccc(NS(=O)(=O)c2ccc(NC(=S)NC(=O)CC(C)C)cc2)cc1`, the Potency entry was “inactive”. In the case of `O=C(NNC(=O)C(O)c1ccccc1)NC1CCCCC1` (stereo not drawn), the Potency entry is “inactive”. Still for that read-out and setting: with `CCOc1cc2[nH]c(=S)n(Cc3ccc(C(=O)NCCOC)cc3)c(=O)c2cc1OCC` the entry was “inactive”; with `O=C(CN1CCCCCC1)Nc1c(Cl)cc(Cl)cc1Cl`, “inactive”; with `Cc1cc(=O)[nH]c(N/N=C/c2ccc3c(c2)OCCO3)n1`, “inactive”. Consider `CC(C)C[C@H](NC(=O)C1CC(=O)N(c2ccc3c(c2)OCCO3)C1)C(=O)NC1CCCC1` (stereo partly drawn), for which the Potency entry is “inactive”. Same read-out and setting: with `CC(=O)N1c2ccc(S(=O)(=O)N3CCC(C(=O)NCc4ccc(F)cc4)CC3)cc2CC1C` (stereo not drawn) the entry was “inactive”. In the case of `CCNC(=S)Nc1cccc(Cl)c1C`, the Potency is 17.8 µM (active). For `CCN1CCN(C(=O)C2CCN(S(=O)(=O)c3cc(Cl)ccc3Cl)CC2)CC1`, the Potency result was “inactive”. `COc1ccc(-c2cc(C(=O)N3CCN(c4ccc(F)cc4)CC3)no2)cc1`: the Potency result was “inactive”.

For the compound `CC(C)CCN(C(=O)c1csnn1)C(C(=O)NC1CCCC1)c1ccccc1` (stereo not drawn), the Potency entry was “inactive”. Regarding `CC(C)CC(=O)N1CCN(Cc2cccc(Cl)c2)CC1`, the Potency result was “inactive”. `COc1ccc(S(=O)(=O)N2CCC(C(=O)NCc3ccco3)CC2)cc1C`: the Potency result was “inactive”. On to `COc1ccc(C2CC(c3ccc(C)cc3)Nc3ncnn32)cc1` (stereo not drawn), for which the Potency entry was “inactive”. On to `COc1ccc(S(=O)(=O)Nc2ccc3oc(C)c(C(C)=O)c3c2)cc1`, for which the Potency was 11.2 µM (active). In the case of `S=c1[nH]nc(-c2cccnc2)n1/N=C/C(Cl)=C\c1ccccc1`, the Potency is 7.08 µM (active). As to `Cc1ccc2nc(N(CCN(C)C)C(=O)C3=COCCO3)sc2c1`, the Potency entry was “inactive”. The same measure, in the same setting: with `O=C(C1CCCO1)N1CCN(C(=S)Nc2cccc(Cl)c2)CC1` (stereo not drawn) the entry was “inactive”. Take `CCOc1ccccc1N=C1NC(=O)CS1`: the Potency result was “inactive”. Take `CCCn1c(C(C)Nc2nc(-c3ccc(C)cc3)cs2)nc2cc(Cl)c(N3CCCCC3)cc21` (stereo not drawn): the Potency result is “inactive”. Still for that read-out and setting: with `O=C(NCCc1ccccc1)C1CC1` the entry was “inactive”; with `O=C(NCCc1nnc2ccc(SCC(=O)N3CCOCC3)nn12)c1ccccc1`, “inactive”; with `c1cnc(N2CCN(c3ccc4ccccc4n3)CC2)nc1`, “inactive”. For the compound `CCOc1ccc(N/C=C/C(=O)c2cc(OC)c(OC)c(OC)c2)cc1`, the Potency result was “inactive”. Same read-out and setting: with `Cc1cc(Cl)c(S(=O)(=O)NCc2cccnc2)cc1OCC(N)=O` the entry was “inactive”. Consider `Clc1nc(NC2CCCC2)nc(N2CCOCC2)n1`, for which the Potency result was “inactive”.

As to `COc1ccc(C(=O)/C=C/Nc2ccccn2)cc1`, the Potency is 3.55 µM (active). For the compound `C=C(C)COc1ccc(-c2n[nH]c(C)c2-c2ccccc2)c(O)c1`, the Potency is 3.16 µM (active). Consider `Cc1ccc(NS(=O)(=O)c2ccc3c(c2)n(C)c(=O)c(=O)n3C)c(C)c1`, for which the Potency entry is “inactive”. As for `COc1ccc(CNC(=O)c2cc(=O)c3c(C)cc(C)cc3o2)cc1`, the Potency entry is “inactive”.

Regarding `CCn1cc(C(=O)NCCC(=O)NCCO)c(=O)c2cc3c(cc21)OCO3`, the Potency entry is “inactive”.

`C=C(C(C)=O)C(O)c1ccc([N+](=O)[O-])cc1` (stereo not drawn): the Potency is 10 µM (active). As to `CCN1CCN(c2sc(S(C)(=O)=O)nc2S(=O)(=O)c2ccc(Cl)cc2)CC1`, the Potency result is “inactive”. Regarding `NC(=O)C(=O)N/N=C/c1ccc([N+](=O)[O-])o1`, the Potency is 11.2 µM (active). In the case of `CCOC(=O)[C@H]1[C@H]2COc3cc(OC)ccc3[C@@H]2N2C(=O)N(c3ccc(Br)cc3)C(=O)[C@@]12C`, the Potency result is “inactive”.

Regarding `COc1cc2c(cc1OC)/C(=C/C(=O)c1ccc(NC(C)=O)cc1)NCC2`, the Potency entry is “inactive”. Still for that read-out and setting: with `COC(=O)C1(CCSC)NC(c2ccc(OC)cc2OC)C2C(=O)N(c3cccc(C(C)=O)c3)C(=O)C21` (stereo not drawn) the entry was “inactive”; with `COc1ccc(CNC(=O)C2CCN(S(=O)(=O)c3ccc(SC)cc3)CC2)cc1`, “inactive”. For the compound `COc1ccc(CCNC(=O)C(=O)NCC2OCCN2S(=O)(=O)c2ccc(F)cc2)cc1OC` (stereo not drawn), the Potency entry is “inactive”. Take `O=C1CC(Sc2ncn[nH]2)C(=O)N1c1ccccc1` (stereo not drawn): the Potency result is “inactive”. On to `COCCc1nn2c(=O)cc(COC(=O)c3cc(OC)c(OC)c(OC)c3)nc2s1`, for which the Potency entry was “inactive”. With `Cc1ccsc1C(=O)N/N=C/c1ccc([N+](=O)[O-])cc1`, the Potency entry was “inactive”. `O=C(c1ccccc1)c1ccc(C(=O)N2CCN(c3ccccc3)CC2)cc1`: the Potency result is “inactive”. Consider `O=C(c1cn(-c2ccccc2)nc1-c1cc2ccccc2oc1=O)N1CCOCC1`, for which the activity, negative = inhibition was 7.29% [at 10 µM]. Turning to `Cc1ccc(OCCOc2cccc(/C=N/NC(N)=O)c2)cc1`, the Potency result is “inactive”. Turning to `CC[C@]1(c2ccccc2OC)C(=O)N(C(=O)OC)N1C(=O)OC`, the Potency entry is “inactive”. On the same count and under the same terms, with `O=C(CCCO)N/N=C/c1cc(Br)ccc1O` the figure was 12.6 µM (active); with `CC1CCN(Cc2nc(-c3ccc(Cl)cc3)no2)CC1`, “inactive”. As to `O=C1Nc2cc(C(=O)N3CCN(c4ccc(F)cc4)CC3)ccc2NC1CSCc1cccc(F)c1` (stereo not drawn), the Potency entry is “inactive”. `CCC(C)c1ccc(NC(=S)NCc2ccccn2)cc1` (stereo not drawn): the Potency was 8.91 µM (active).

For `Cc1ccc2nc(-c3ccc(NC(=O)c4cccnc4)cc3)oc2c1`, the Potency is 1.26 µM (active). For the compound `O=C(Cc1cccc2ccccc12)NCCC1=CCCCC1`, the Potency entry is “inactive”. Still for that read-out and setting: with `COc1ccc(-n2c(-c3ccc(OC)c(OC)c3)n[nH]c2=S)cc1` the entry was “inactive”; with `CC(=O)Nc1cccc(C(=O)Nc2nc(C)cs2)c1`, “inactive”. Consider `COC(=O)c1ccc(N2CCOCC2)c(NC(=O)c2ccc(Br)o2)c1`, for which the Potency result is “inactive”.

For `CC1=C(C(=O)OCC2CCCCC2)C(c2ccc(F)cc2)NC(=O)N1` (stereo not drawn), the Potency result was “inactive”. On to `Cc1cc(Oc2ccc(Cl)cc2)nc(SCC(=O)c2ccccc2)n1`, for which the Potency result was “inactive”. On to `COc1ccc(C(=O)N/N=C(\C)CC(=O)Nc2ccc(Cl)cn2)cc1`, for which the Potency result was “inactive”. With `C/C(CC(=O)Nc1ccc(N(C)C)cc1)=N\NC(=O)c1ccccc1F`, the Potency result is “inactive”. Still for that read-out and setting: with `COc1ccccc1-c1nc(N2CCN(C)CC2)c2ccccc2n1` the entry was “inactive”. On to `CCOC(=O)c1ccc2[nH]c3c(c2c1)CCCC3NC=O` (stereo not drawn), for which the Potency entry is “inactive”.

As to `CCNC(=O)CCc1nc(-c2ccc(C(C)(C)C)cc2)no1`, the Potency is 2.51 µM (active). Same read-out and setting: with `COc1ccc(CCNC(=O)c2cnc(Cl)c(Cl)c2)cc1` the entry was “inactive”; with `COc1cc2c(cc1OC)C(c1cccc([N+](=O)[O-])c1)=NCC2`, “inactive”; with `COc1ccc(CSc2nnnn2-c2ccc(O)cc2)cc1F`, “inactive”. Take `Cc1cccnc1CC(C)NC(=O)c1cc(COc2cncc(Cl)c2)on1` (stereo not drawn): the Potency result was “inactive”. Regarding `COC(=O)C1CCN(C(=O)c2ccc3oc(Cc4ccc(Cl)cc4)nc3c2)CC1`, the Potency result is “inactive”. On to `Cc1ccc(OCc2n[nH]c(=S)n2-c2ccc(C)cc2)cc1`, for which the Potency result was “inactive”. For the compound `COC(=O)c1ccc(NC(=S)Nc2cccc(C)n2)cc1`, the Potency was 7.08 µM (active).

On to `CC(C)NC(=O)COCc1cc(-c2ccc3c(c2)OCO3)on1`, for which the Potency entry was “inactive”. Consider `CC(=N\NC(=O)c1cc(Br)ccc1O)/C(=N/O)C(=O)Nc1ccccc1`, for which the Potency was 11.2 µM (active). With `O=C(Nc1ccc(C(=O)NCc2ccccc2Cl)cc1)C1=CSCCO1`, the Potency result is “inactive”.

Regarding `CC(=O)c1cccc(NC(=O)CN2C(=O)c3cccnc3Oc3ccc(Cl)cc32)c1`, the Potency entry is “inactive”. With `COc1ccc(C(=O)CSc2nnc(-c3ccco3)o2)cc1`, the Potency entry was “inactive”. On the same count and under the same terms, with `CCNC(=O)CCc1nc(-c2ccc(C)cc2)no1` the entry was “inactive”; with `O=C(/C=C/c1ccc(Cl)cc1)N1CCN(c2ccccc2[N+](=O)[O-])CC1`, “inactive”; with `COc1ccc(/C=C/c2c(-c3cccc(C)c3)oc3ccc(-c4ccc5c(c4)OCO5)cc23)cc1`, “inactive”. Same read-out and setting: with `O=C(Nc1ccc(S(=O)(=O)N2CCOCC2)cc1)c1ccc2ncsc2c1` the entry was “inactive”; with `CC(C)=C(NC(=O)c1ccccc1)C(=O)N/N=C(\C)c1ccccc1O`, 2.51 µM (active). Regarding `Cc1cccc(NC(=S)NC(=O)c2ccc(Br)o2)c1`, the Potency entry is “inactive”. For `O=C(CCNC(=O)c1ccc([N+](=O)[O-])cc1)Nc1ccccc1N1CCOCC1`, the Potency entry was “inactive”.

Consider `O=C(N/N=C/c1ccccc1O)C1CCCC1`, for which the Potency is 0.562 µM (active). Still for that read-out and setting: with `O=C(CC1Nc2ccccc2NC1=O)Nc1ccccc1NC(=O)CC1Nc2ccccc2NC1=O` (stereo not drawn) the entry was “inactive”.

Consider `CC(=O)Nc1ccc(NC(=O)CC2CCCC2)cc1`, for which the Potency result is “inactive”. Take `Nc1nnn(CC(=O)N/N=C/c2ccc(O)cc2)n1`: the Potency entry was “inactive”. Consider `Cn1c(=O)oc2cc(S(=O)(=O)NCCC(=O)NCc3ccccc3Cl)ccc21`, for which the Potency result is “inactive”. In the case of `O=C(COc1ccc2c3c(c(=O)oc2c1)CCCC3)NCC(O)c1ccccc1` (stereo not drawn), the Potency result is “inactive”.

In the case of `CS(=O)(=O)c1sc(C(=O)NC(=S)Nc2ccc(OC(F)(F)F)cc2)c2c1C=CCC2`, the Potency was 11.2 µM (active).
